# Assay results taken from paper PMC7819943, “Rice protein-binding microarrays: a tool to detect cis-acting elements near promoter regions in rice”.
# In all, about 39,000 sequences were measured (“fluorescence intensity (a.u.)”: median about 4,300, highest 2% from about 39,000 on). This excerpt belongs to a sample that is enriched for the highest values.
# Target: T1, OsSMF1 (Oryza sativa, UniProt Q6ZLB0 1-436)
# T1 sequence: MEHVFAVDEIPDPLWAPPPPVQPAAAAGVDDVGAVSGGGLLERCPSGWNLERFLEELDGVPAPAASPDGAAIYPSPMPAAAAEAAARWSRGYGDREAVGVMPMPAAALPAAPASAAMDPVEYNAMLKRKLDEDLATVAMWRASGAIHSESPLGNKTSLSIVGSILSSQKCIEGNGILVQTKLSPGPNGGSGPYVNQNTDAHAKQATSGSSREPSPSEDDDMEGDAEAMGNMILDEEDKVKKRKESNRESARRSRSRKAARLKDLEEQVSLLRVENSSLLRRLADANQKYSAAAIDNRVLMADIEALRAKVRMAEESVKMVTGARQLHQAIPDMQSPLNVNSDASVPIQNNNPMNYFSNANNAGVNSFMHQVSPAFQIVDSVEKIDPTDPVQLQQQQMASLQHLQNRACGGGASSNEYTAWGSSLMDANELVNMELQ
# Test: protein-binding microarray (RPBM); PBS, 2% BSA, 51.3 ng/ul salmon testes DNA, 50 uM zinc acetate, 200 nM TF, 25 C, 1 h; high values mean tight binding
# Conditions: protein: recombinant; tags: N-terminal polyhistidine and DsRed monomer fusion (pET32a); chain copies: 2; label: CyDye5-dUTP incorporated in the synthesized complementary strand; 3' TTTTT single-stranded linker to array surface; dsDNA, one strand shown
# Method in brief: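 An Axon 4000B scanner gave the binding signal as per-feature fluorescence intensity in arbitrary units. This followed washing of a custom Agilent array that had been incubated for 1 h at 25 °C with 200 nM protein in PBS, 2% BSA, salmon testes DNA and 50 µM zinc acetate. The proteins were transcription factors fused at the N-terminus to polyhistidine and DsRed, expressed in E. coli BL21-CodonPlus and purified on Ni–NTA.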
row,Sequence,binding signal
1,CTGAAAAGTTGTGTGTGTATGACATGTTGATGTGATGGAACGGAGTCACCTAGTGCAG,5180 fluorescence intensity (a.u.)
2,CAACCATGGCGTCATCCTCTTCCTCCTCCTCCTCCTCCTCCGGAGTCACCTAGTGCAG,5800 fluorescence intensity (a.u.)
3,CCATCTCCGACGAATGATGCTTTGACACTTAATGCTGCGTCGGAGTCACCTAGTGCAG,3350 fluorescence intensity (a.u.)
4,TGGATTACTCATAATGATTATGTCATATAGGTGATGTTGCCGGAGTCACCTAGTGCAG,3440 fluorescence intensity (a.u.)
5,CGATGGCTGCCACTGCCAACGTCAAGCTCCTCTCCGACGGCGGAGTCACCTAGTGCAG,3850 fluorescence intensity (a.u.)
6,GCCACGTAGGTGCCATGTGGCACCACGTCAGCAAAATTGCCGGAGTCACCTAGTGCAG,49100 fluorescence intensity (a.u.)
7,TGTCATTGACTCACGTGGGTCCTACATGTCATTGAGCTTTCGGAGTCACCTAGTGCAG,10300 fluorescence intensity (a.u.)
8,TTAGTTGTTCTTGTTCTCTTGGTTGGGACGTGGAGAGTTGCGGAGTCACCTAGTGCAG,3440 fluorescence intensity (a.u.)
9,GAGTTACCACGAGATGACACGTAGGATAAAGAGCTTTGAACGGAGTCACCTAGTGCAG,8600 fluorescence intensity (a.u.)
10,TCCATGTATATTACATCATGGGGTTATGTAACATCACTGACGGAGTCACCTAGTGCAG,8280 fluorescence intensity (a.u.)
11,AGGTACGTAAATTTTATATATTCCATATGAGCTCTAAATACGGAGTCACCTAGTGCAG,3580 fluorescence intensity (a.u.)
12,CCTACACTGAAGTTAAGCAGATCTTCCAGGCCTCGTGTTTCGGAGTCACCTAGTGCAG,43800 fluorescence intensity (a.u.)
13,GACCCAGCAAGCAAGAGCGTCTAGTCACCTCAACCACGAACGGAGTCACCTAGTGCAG,6180 fluorescence intensity (a.u.)
14,CTTAATTAATTATACACACAAACATTCCCTCCAATGCATGCGGAGTCACCTAGTGCAG,3760 fluorescence intensity (a.u.)
15,TACTTTATATAGATGTTCAAACATTCGATATGACATGCTGCGGAGTCACCTAGTGCAG,45300 fluorescence intensity (a.u.)
16,GACTAATCAAACAATTTCCCTCGCTATTAGTCACTGACAGCGGAGTCACCTAGTGCAG,3590 fluorescence intensity (a.u.)
17,TGATACATTACTCAAGGAAACAGTCACACAGTCTATCACGCGGAGTCACCTAGTGCAG,3200 fluorescence intensity (a.u.)
18,CTTGCACAAGTACAGTACGTGTACATGCATGTATGCTACCCGGAGTCACCTAGTGCAG,5700 fluorescence intensity (a.u.)
19,CTCTGCTCTCAAATGCTCTGTGTGCGATCAGGTATTCATGCGGAGTCACCTAGTGCAG,3270 fluorescence intensity (a.u.)
20,AAATGGCCTTGCACACCTTGTCATTGAAATTAAGAACAAACGGAGTCACCTAGTGCAG,6400 fluorescence intensity (a.u.)
21,GGAGCTGAGGAGGGACAGCGAGCCAGCGAGGGAGGTGGGGCGGAGTCACCTAGTGCAG,3160 fluorescence intensity (a.u.)
22,AGCGGCAGTAGCAAGGGAGCTAGGCCCCGAAGGAAAACCGCGGAGTCACCTAGTGCAG,46000 fluorescence intensity (a.u.)
23,CCCATCTACCCACCCTCCGACACGTGGGCCCCACCCCGACCGGAGTCACCTAGTGCAG,11000 fluorescence intensity (a.u.)
24,GGAAGCGCCAGCCAGCGCTCGCCGTTGTCACCTGTCACACCGGAGTCACCTAGTGCAG,3480 fluorescence intensity (a.u.)
25,CCGCCACCCGCTGCCCGGGGAGCTCCGCCTTCACCTCCGCCGGAGTCACCTAGTGCAG,7820 fluorescence intensity (a.u.)
26,ACTGCCATGGTTGCGGAGCAGGATGGTGACGTGGATCCCACGGAGTCACCTAGTGCAG,17700 fluorescence intensity (a.u.)
27,TAAAACAAGTCATAATAAAATAAATAGTAATTAAAATTCTCGGAGTCACCTAGTGCAG,29200 fluorescence intensity (a.u.)

row,Sequence,binding signal
1,GTTTTGGAGGGCGGTTTTGCTGACGTGGCGCTGACATGGCCGGAGTCACCTAGTGCAG,32800 fluorescence intensity (a.u.)
2,GGGCGGAGCTGGTGCGGAGGGTGGCGTGGCAGCTCGAGGACGGAGTCACCTAGTGCAG,5260 fluorescence intensity (a.u.)
3,CACAACTACGTAGACGGGCGTTTGCGGCCGAAAATTTGACCGGAGTCACCTAGTGCAG,3730 fluorescence intensity (a.u.)
4,ATTTTCGTGTGCAGTATATGTGTTCCCAACCCTGAGAGCCCGGAGTCACCTAGTGCAG,3620 fluorescence intensity (a.u.)
5,TATGTAGTACCACCCTGGTGTCACACATGTACCACTTGGTCGGAGTCACCTAGTGCAG,3910 fluorescence intensity (a.u.)
6,TCGTCGCACGACCAGACCAGCAGCACCAACTCCCTTTCTGCGGAGTCACCTAGTGCAG,3160 fluorescence intensity (a.u.)
7,GGTGTGGCGTGAGCGTGACACGGTGTCAACTGTCAAGTGTCGGAGTCACCTAGTGCAG,3400 fluorescence intensity (a.u.)
8,CATGGCCACGTCCGCCACCTTGCGGATGCCGGAGGGTAAGCGGAGTCACCTAGTGCAG,41400 fluorescence intensity (a.u.)
9,GTGATTTATCCGAGCAGAGTGGCGGCGGCTTCGCCGAGTACGGAGTCACCTAGTGCAG,39600 fluorescence intensity (a.u.)
10,TATGGTGATCCTAGCGATGAAACCGCCTAGCCCCGTTAGGCGGAGTCACCTAGTGCAG,64600 fluorescence intensity (a.u.)
11,TTTTGGTCATTTTACCATATGACTTTGTTTTGGTAATTTGCGGAGTCACCTAGTGCAG,3210 fluorescence intensity (a.u.)
12,TGAAAATATATTCAATTATTGATTCGATAAAACTAATTTACGGAGTCACCTAGTGCAG,3460 fluorescence intensity (a.u.)
13,GGCGGTTTTGGATGACGTGGTGCCTACGTGGCTAATTTGACGGAGTCACCTAGTGCAG,35600 fluorescence intensity (a.u.)
14,CCAAAATGAGTTGAAATGAATTTTGTATGCATTTTATAAACGGAGTCACCTAGTGCAG,6000 fluorescence intensity (a.u.)
15,CCTCCTGTCAGACTGTCGTCAGTGTCACACTGTCACTGTCCGGAGTCACCTAGTGCAG,6520 fluorescence intensity (a.u.)
16,CCAACCAACATCCCACATCGAACCATGCATTATTTATGAACGGAGTCACCTAGTGCAG,17300 fluorescence intensity (a.u.)
17,GTTTTCGCTTGTACTTCACAGGCTGATCACGGTCAGTACTCGGAGTCACCTAGTGCAG,48700 fluorescence intensity (a.u.)
18,GCAGCATCTGTGATCTCTCAGTGGGACCCACGTGTCATTGCGGAGTCACCTAGTGCAG,5010 fluorescence intensity (a.u.)
19,CCATGTAAGTGCCACGTCAACGCCACGTGGATCGAAGACTCGGAGTCACCTAGTGCAG,55500 fluorescence intensity (a.u.)
20,TTCTCCCACCGCATCCTCTCTCCCCTTGAGTATTTACTTTCGGAGTCACCTAGTGCAG,3420 fluorescence intensity (a.u.)
21,CTTTTGGCAAAATCCGTGATGCAGCATCGATCCCTGTCAACGGAGTCACCTAGTGCAG,39800 fluorescence intensity (a.u.)
22,GTAGAAAGCAGGGATAAAGTATTGGTGGAGATGTCACGCCCGGAGTCACCTAGTGCAG,3560 fluorescence intensity (a.u.)
23,GACACTTACAAGCACTGCGGCGTTACCATTTTATGGAACTCGGAGTCACCTAGTGCAG,3220 fluorescence intensity (a.u.)
24,AACCGAATCCAATCGAGCTCAGGACGAGGCGGAGGAGGAGCGGAGTCACCTAGTGCAG,42900 fluorescence intensity (a.u.)
25,CCTCGTCGCCGCGTCACGGCGTCAGCTCGCCGCTCTAGGGCGGAGTCACCTAGTGCAG,4820 fluorescence intensity (a.u.)
26,AATTATGTTTTATAAGACGTTAGCATTTAAACTACAATCCCGGAGTCACCTAGTGCAG,55600 fluorescence intensity (a.u.)
27,ACAAAGGAGAAGAAGCCATGATGTGGAGTTGGCCGGTGGCCGGAGTCACCTAGTGCAG,3800 fluorescence intensity (a.u.)
